Laboratory results: PubChem BioAssay (NCI)
About 79,000 compounds went through this panel and 15% of them were active in at least one assay; those are over-represented in the sample as a whole. The source made the active and inactive calls. No stated cut-off is given here; in the data, active means growth inhibition above about 70%; inactive means the rest. Residues, ends and D or L forms follow the SMILES beside them. *: point of attachment. CH2Cl = ClC*

Columns and labels:
[1] = NCI Yeast Anticancer Drug Screen. Data for the rad52 strain (AID 147);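 further: 0% = growth of vehicle-treated control cultures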; details: S. cerevisiae rad52 mutant growth inhibition, active compounds read high
Summary of the method: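 Growth of repair-deficient yeast cells was compared between compound-treated and vehicle-treated cultures to give percent inhibition.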

[2] = NCI Yeast Anticancer Drug Screen. Data for the wt1 strain (AID 149);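 further: 0% = growth of vehicle-treated wt1 cultures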; details: S. cerevisiae wt1 strain (SPY 50644) growth inhibition, active compounds read high
Summary of the method: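 Growth inhibition read against vehicle controls after compound exposure of the wt1 yeast strain.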

[3] = NCI Yeast Anticancer Drug Screen. Data for the rad50EPP+ strain (AID 151);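 further: 0% = growth of vehicle-treated control cultures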; details: S. cerevisiae rad50 mutant strain, active compounds read high
Summary of the method: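 Measured: growth inhibition of rad50EPP+ yeast. Reference: vehicle-treated controls. Screen uses strains with defined genetic alterations in DNA damage repair or cell cycle control.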

[4] = NCI Yeast Anticancer Drug Screen. Data for the mgt1 strain (AID 153); details: S. cerevisiae mgt1 mutant growth inhibition, active compounds read high
Summary of the method: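 Compounds were applied to mgt1 mutant yeast, and growth was then compared against vehicle-treated control cultures to give percent inhibition.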

[5] = NCI Yeast Anticancer Drug Screen. Data for the rad50 strain (AID 155);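 further: 0% = growth of vehicle-only cultures of the same strain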; details: S. cerevisiae rad50 strain growth inhibition, active compounds read high
Summary of the method: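 Readout: growth inhibition relative to vehicle-treated cultures. Compound exposure was carried out in a genetically defined yeast strain deficient in DNA damage repair.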

[6] = NCI Yeast Anticancer Drug Screen. Data for the mec2-1 strain (AID 157); details: S. cerevisiae mec2-1 strain, active compounds read high
Summary of the method: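 Compounds were applied to mec2-1 yeast cells. Their growth was then compared with that of vehicle-treated cultures to give growth inhibition.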

[7] = NCI Yeast Anticancer Drug Screen. Data for the rad14 strain (AID 159);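 further: 0% = growth of vehicle-treated control cultures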; details: S. cerevisiae rad14 strain growth inhibition, active compounds read high
Summary of the method: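 Growth inhibition vs vehicle controls; genetically altered yeast strain (DNA damage repair defect) treated with test compounds.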

[8] = NCI Yeast Anticancer Drug Screen. Data for the sgs1 mgt1 strain (AID 161);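 further: 0% = growth of cultures given vehicle only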; details: S. cerevisiae sgs1 mgt1 strain, active compounds read high
Summary of the method: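 This yeast growth screen uses a strain with defined DNA-repair lesions; compound-treated growth is compared with vehicle-treated growth.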

[9] = NCI Yeast Anticancer Drug Screen. Data for the CLN2oe strain (AID 163);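 further: 0% = growth of vehicle-only control cultures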; details: S. cerevisiae CLN2oe strain, active compounds read high
Summary of the method: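 Cells of an engineered yeast line with disturbed cell-cycle regulation are treated with compound. Inhibition of growth is then calculated relative to the vehicle-treated reference.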

[10] = NCI Yeast Anticancer Drug Screen. Data for the cln2 rad14 strain (AID 165);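 further: 0% = growth equal to vehicle treated cultures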; details: S. cerevisiae cln2 rad14 strain, active compounds read high
Summary of the method: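 Strain: cln2 rad14 yeast, altered in cell cycle control and DNA damage repair. Read-out: growth inhibition vs vehicle.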

[11] = NCI Yeast Anticancer Drug Screen. Data for the bub3 strain (AID 167); details: S. cerevisiae bub3 mutant strain, active compounds read high
Summary of the method: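 Readout: yeast growth inhibition, expressed relative to vehicle-only wells. The test organism is a mutant strain from a panel with lesions in DNA repair or checkpoint genes.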

[12] = NCI Yeast Anticancer Drug Screen. Data for the wt2 strain (AID 169);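 further: 0% = growth of vehicle-treated yeast cultures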; details: S. cerevisiae wt2 strain growth inhibition, active compounds read high
Summary of the method: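 Growth of compound-treated yeast is measured and expressed as inhibition relative to vehicle-only controls.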

[13] = NCI Yeast Anticancer Drug Screen. Data for the mlh1 strain (AID 171);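 further: 0% = growth of vehicle-treated control cultures of the same strain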; details: S. cerevisiae mlh1 strain growth inhibition, active compounds read high
Summary of the method: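 Test agents were incubated with yeast bearing a defined DNA damage repair or cell cycle control alteration; values are growth inhibition normalised to vehicle-treated cultures.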

[14] = NCI Yeast Anticancer Drug Screen. Data for the mlh1 rad18 strain (AID 175); details: S. cerevisiae mlh1 rad18 strain growth inhibition, active compounds read high
Summary of the method: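 A repair-deficient yeast strain is exposed to test compound, and growth is scored relative to vehicle-treated controls.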

[15] = NCI Yeast Anticancer Drug Screen. Data for the rad18 strain (AID 177); details: S. cerevisiae rad18 mutant growth inhibition, active compounds read high
Summary of the method: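 DNA-repair-defective yeast; compound treatment; growth inhibition scored against vehicle.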

[16] = NCI Yeast Anticancer Drug Screen. Data for the sgs1 strain (AID 173);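 further: 0% = growth of vehicle-only control cultures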; details: S. cerevisiae sgs1 mutant, active compounds read high
Summary of the method: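 Strain with an altered DNA repair or cell cycle pathway exposed to compound. Growth then measured. Value = inhibition versus vehicle control.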

[17] = at 5.0 µM (retest, dose inferred, filed as 0.5)
[18] = at 50.0 µM (retest, dose inferred, filed as 5.0)

Measured: growth inhibition

CC(=O)NC(CC(C)C)C(=O)NC(Cc1ccccc1)C(=O)CCl (stereo not drawn) (Ac-Leu-Phe-CH2Cl; configuration not given here)
active: [1]; at 100.0 µM 74% | [4]; at 100.0 µM 83% | [5]; at 100.0 µM 77% | [6]; at 100.0 µM 85% | [11]; at 100.0 µM 84% | [12]; at 100.0 µM 71% | [13]; at 100.0 µM 77% | [15]; at 100.0 µM 72%
inactive: [1]; at 1.2 µM -3% | [1]; at 3.7 µM 1% | [1]; at 11.0 µM 9% | [1]; at 33.0 µM 27% | [2]; at 1.2 µM -2% | [2]; at 3.7 µM -5% | [2]; at 11.0 µM -5% | [2]; at 33.0 µM -4% | [2]; at 100.0 µM 37% | [3]; at 1.2 µM -3% | [3]; at 3.7 µM -4% | [3]; at 11.0 µM -1% | [3]; at 33.0 µM 9% | [3]; at 100.0 µM 52% | [4]; at 1.2 µM -5% | [4]; at 3.7 µM -5% | [4]; at 11.0 µM -6% | [4]; at 33.0 µM -2% | [5]; at 1.2 µM -3% | [5]; at 3.7 µM 1% | [5]; at 11.0 µM 6% | [5]; at 33.0 µM 25% | [5]; at 50.0 µM 7.1% | [6]; at 1.2 µM -4% | [6]; at 3.7 µM 0% | [6]; at 11.0 µM 3% | [6]; at 33.0 µM 21% | [6]; at 50.0 µM 33.4% | [7]; at 1.2 µM -5% | [7]; at 3.7 µM -4% | [7]; at 11.0 µM -2% | [7]; at 33.0 µM 3% | [7]; at 100.0 µM 36% | [8]; at 50.0 µM 46.9% | [9]; at 1.2 µM -8% | [9]; at 3.7 µM -7% | [9]; at 11.0 µM -8% | [9]; at 33.0 µM -2% | [9]; at 100.0 µM 51% | [10]; at 50.0 µM -31.9% | [11]; at 1.2 µM -1% | [11]; at 3.7 µM -2% | [11]; at 11.0 µM -4% | [11]; at 33.0 µM 6% | [11]; at 50.0 µM 53.7% | [12]; at 1.2 µM -4% | [12]; at 3.7 µM -3% | [12]; at 11.0 µM -2% | [12]; at 33.0 µM -1% | [13]; at 1.2 µM -4% | [13]; at 3.7 µM -3% | [13]; at 11.0 µM -1% | [13]; at 33.0 µM 5% | [14]; at 50.0 µM 40.3% | [15]; at 1.2 µM -3% | [15]; at 3.7 µM -2% | [15]; at 11.0 µM 3% | [15]; at 33.0 µM 9%

Clc1cc(-c2ccccc2)nc2ccccc12
inactive: [1]; at 1.2 µM 6% | [1]; at 3.7 µM -1% | [1]; at 11.0 µM 0% | [1]; at 33.0 µM 34% | [2]; at 1.2 µM -10% | [2]; at 3.7 µM -15% | [2]; at 11.0 µM -17% | [2]; at 33.0 µM 24% | [3]; at 1.2 µM 7% | [3]; at 3.7 µM 27% | [3]; at 11.0 µM 56% | [4]; at 1.2 µM 13% | [4]; at 3.7 µM 32% | [4]; at 11.0 µM 36% | [5]; at 1.2 µM 6% | [5]; at 3.7 µM 10% | [5]; [17] 68% | [5]; at 11.0 µM 2% | [5]; at 33.0 µM 36% | [6]; at 1.2 µM -18% | [6]; at 3.7 µM -8% | [6]; at 11.0 µM -14% | [6]; at 33.0 µM 33% | [6]; at 50.0 µM 44.4% | [7]; at 1.2 µM 1% | [7]; at 3.7 µM 2% | [7]; at 11.0 µM 1% | [7]; at 33.0 µM 46% | [8]; [17] -23% | [9]; at 1.2 µM 5% | [9]; at 3.7 µM 3% | [9]; at 11.0 µM -8% | [9]; at 33.0 µM 28% | [9]; at 100.0 µM 54% | [10]; [17] 40% | [11]; at 1.2 µM 11% | [11]; at 3.7 µM 23% | [11]; [17] 27% | [11]; at 11.0 µM 34% | [11]; at 33.0 µM 60% | [12]; at 1.2 µM -11% | [12]; at 3.7 µM -3% | [12]; at 11.0 µM 0% | [12]; at 33.0 µM 47% | [13]; at 1.2 µM 20% | [13]; at 3.7 µM 27% | [13]; at 11.0 µM 24% | [13]; at 33.0 µM 61% | [16]; at 1.2 µM -9% | [16]; at 3.7 µM -12% | [16]; at 11.0 µM -9% | [16]; at 33.0 µM 42% | [14]; [17] 47% | [14]; at 50.0 µM 31.4% | [15]; at 1.2 µM 16% | [15]; at 3.7 µM 9% | [15]; at 11.0 µM 25% | [15]; at 33.0 µM 59%
active: [1]; at 100.0 µM 75% | [2]; at 100.0 µM 71% | [3]; at 33.0 µM 77% | [3]; at 100.0 µM 90% | [4]; at 33.0 µM 80% | [4]; at 100.0 µM 97% | [5]; [18] 90% | [5]; at 50.0 µM 75.3% | [5]; at 100.0 µM 81% | [6]; [17] 77% | [6]; [18] 92% | [6]; at 100.0 µM 86% | [7]; at 100.0 µM 91% | [8]; [18] 88% | [10]; [18] 82% | [11]; [18] 93% | [11]; at 100.0 µM 93% | [12]; at 100.0 µM 86% | [13]; at 100.0 µM 95% | [16]; at 100.0 µM 82% | [14]; [18] 87% | [15]; at 100.0 µM 91%
